Experimental data reported in PubChem BioAssay (EPA / NIEHS).
The source made the active and inactive calls. The calls were made as follows: active = hit-call score of the fitted dose curve at least 0.9, where 1 is the maximum; inactive = score below 0.9.

Assay: ATG_PPRE_CIS: Attagene CIS-FACTORIAL HepG2 Assay for human Peroxisome Proliferator-activated Response Element (PPRE) (AID 2282958)
Conditions: HepG2 PPRE cis-element reporter, Attagene transcription factor profiling; actives raise or lower the signal
Description: ATG_CIS is a cell-based, multiplexed-readout assay that uses HepG2, a human liver cell line, with measurements taken at 24 hours after chemical dosing in a 24-well plate.ATG_PPRE_CIS is one of 52 assay component(s) measured or calculated from the ATG_CIS assay. It is designed to make measurements of mRNA induction, a form of inducible reporter, as detected with fluorescence intensity signals by Reverse transcription polymerase chain reaction (RT-PCR) and Capillary electrophoresis technology.Data from the assay component ATG_PPRE_CIS was analyzed into 1 assay endpoint. This assay endpoint, ATG_PPRE_CIS, was analyzed with bidirectional fitting relative to DMSO as the negative control and baseline of activity. Using a type of inducible reporter, measures of mRNA for gain or loss-of-signal activity can be used to understand the reporter gene at the transcription factor-level as they relate to the gene PPARA and PPARD and PPARG. Furthermore, this assay endpoint can be referred to as a primary readout, because this assay has produced multiple assay endpoints where this one serves a reporter gene function. To generalize the intended target to other relatable targets, this assay endpoint is annotated to the nuclear receptor intended target family, where the subfamily is non-steroidal.
Human liver HepG2 cells are transiently transfected with multiple reporter transcription units (MRTUs) in 6-well plates using FuGene 6 reagent (Roche; 3 ml FuGene/1 mg DNA). The MRTU constructs are regulated by a cis-regulating element (promoter). […] A major difference between the CIS and TRANS system is that in CIS activities of endogenous TFs are measured, whereas the TRANS assay evaluates changes in activities of exogenous, chimeric NR-Gal4 proteins. […] At the end of 24 hour incubation, total RNA was isolated using TriZol reagent (Invitrogen). The isolated RNA is then reverse-transcribed using oligo(dT) primer and Mo-MLV reverse transcriptase (Invitrogen) with DNAse I (Ambion) treatment for 30 min. The one-tenth of the produced cDNA was amplified by PCR using Taq DNA polymerase (Invitrogen) and two reporter sequence-specific primers. The PCR products were fluorescently labeled by primer extension with 6-arboxyfluorescein (6-FAM) 5'-labeled reporter sequence-specific primer (2 min at 95 C, 20 s at 68 C and 10 min at 72 C) and these products were digested with 5U of HpaI (New England Biolabs) for 2h at 37 C. The fragments were purified using Qiaquick PCR columns (Qiagen), analyzed on an ABI 3130xL genetic analyzer (Applied Biosystems) with peak positions identified by using a set of X-rhodamine (ROX)-labeled MapMarker1000 molecular weight standards (BioVentures). The raw capillary electrophoresis data was processed using Attagraph software (Attagene).

Structure (SMILES)	outcome	AC50
CC(C)COC(=O)c1ccccc1O	inactive	–
NCCN1CCNCC1	inactive	–
CCCCCCCCOC(C)=O	inactive	–
NC(=O)NC(N)=O	inactive	–
CC(C)CCOC(=O)CC(C)C	inactive	–
CCCCCCCCCCCCN1CCOCC1	inactive	–
NS(=O)(=O)c1cc(C(=O)O)c(NCc2ccco2)cc1Cl	inactive	–
CC(=O)c1ccc(O)cc1	inactive	–
C=C(C)C(=O)OCCOCCOC(=O)C(=C)C	inactive	–
CCC(C)C1CCCCC1=O (stereo not given)	inactive	–
O=C1OCc2ccccc21	inactive	–
CC(C)COC(=O)c1ccccc1	inactive	–
CCC=C(C)C=O	inactive	–
CCCCCCCC(=O)N(C)C	inactive	–
O=C(O)CS	inactive	–
CC1COC(=O)O1 (stereo not given)	inactive	–
CCC(C)(C)C1CCC(OC)CC1 (stereo not given)	inactive	–
CCCCCCCCCCOC(=O)c1ccccc1C(=O)OCCCCCCCC	inactive	–
CCOC(=O)C(=O)OCC	inactive	–
CCC(CC)CO	inactive	–

Structure (SMILES)	outcome	AC50
C=C(C)C(=O)OCCC[Si](OC)(OC)OC	inactive	–
C=C1CC[C@H]2O[C@]2(C)CC[C@@H]2[C@@H]1CC2(C)C	inactive	–
NC(=O)c1c(Cl)cccc1Cl	inactive	–
CCCCCCCCSCc1cc(C)c(O)c(CSCCCCCCCC)c1	inactive	–
c1ccc(OCCOc2ccccc2)cc1	–	0.0167 µM (active)
O=C(O)c1cc2ccccc2cc1O	–	52 µM (active)
COc1ccccc1NC(=O)CC(C)=O	inactive	–
CC(C)(C)c1ccc(S)cc1	inactive	–
C/C=C(\C)C(=O)OC/C=C(\C)CCC=C(C)C	–	39.6 µM (active)
Cc1cccc(O)c1	inactive	–
CN(C)C(=O)Nc1ccccc1	inactive	–
c1coc(CNc2ncnc3nc[nH]c23)c1	inactive	–
CC(=O)C1C(=O)C=C(C)OC1=O (stereo not given)	inactive	–
CC1=CC(O)CC(C)(C)C1 (stereo not given)	inactive	–
CCNC(=S)NCC	inactive	–
CC(CO)(CO)[N+](=O)[O-]	inactive	–
OC[C@H]1O[C@@H](O[C@H]2[C@H](O)[C@@H](O)[C@H](O)O[C@@H]2CO)[C@H](O)[C@@H](O)[C@H]1O	inactive	–
CC(C)Cc1ccc(C(C)C(=O)O)cc1 (stereo not given)	–	34.4 µM (active)
CCCCCCC(O)CCOC(C)=O (stereo not given)	inactive	–
CCC(C)COC(=O)CC(C)C (stereo not given)	inactive	–
